This is an account of results in PubChem BioAssay AID602123 (The Scripps Research Institute Molecular Screening Center, 2011).

Molecules are shown by their SMILES. In all, about 360,000 compounds went through this assay and about 1,500 (0.42%) were called active. The sample as a whole holds a higher share of actives than the screen did. A number with no mark means an inactive call. No stated cut-off is given here; in the data, active means inhibition above about 13% (passing the limit was not always enough); inactive means the rest.

The target in the test is Lon protease (Escherichia coli (strain K12)) (UniProt P0A9M0). The test can be described thus: E. coli eLon protease inhibition – biochemical, fluorescence polarization, primary screen (AID 602123).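 Further: 0% = enzyme with probe and DMSO and 100% = no enzyme.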 The note with it: purified E. coli Lon protease, at 7.94 µM, hits give high values. (In general: Fluorescence polarisation rises when a labelled molecule tumbles more slowly, as on binding a larger partner.)
Chain of Lon protease (Escherichia coli (strain K12)) (P0A9M0 whole entry, looked up): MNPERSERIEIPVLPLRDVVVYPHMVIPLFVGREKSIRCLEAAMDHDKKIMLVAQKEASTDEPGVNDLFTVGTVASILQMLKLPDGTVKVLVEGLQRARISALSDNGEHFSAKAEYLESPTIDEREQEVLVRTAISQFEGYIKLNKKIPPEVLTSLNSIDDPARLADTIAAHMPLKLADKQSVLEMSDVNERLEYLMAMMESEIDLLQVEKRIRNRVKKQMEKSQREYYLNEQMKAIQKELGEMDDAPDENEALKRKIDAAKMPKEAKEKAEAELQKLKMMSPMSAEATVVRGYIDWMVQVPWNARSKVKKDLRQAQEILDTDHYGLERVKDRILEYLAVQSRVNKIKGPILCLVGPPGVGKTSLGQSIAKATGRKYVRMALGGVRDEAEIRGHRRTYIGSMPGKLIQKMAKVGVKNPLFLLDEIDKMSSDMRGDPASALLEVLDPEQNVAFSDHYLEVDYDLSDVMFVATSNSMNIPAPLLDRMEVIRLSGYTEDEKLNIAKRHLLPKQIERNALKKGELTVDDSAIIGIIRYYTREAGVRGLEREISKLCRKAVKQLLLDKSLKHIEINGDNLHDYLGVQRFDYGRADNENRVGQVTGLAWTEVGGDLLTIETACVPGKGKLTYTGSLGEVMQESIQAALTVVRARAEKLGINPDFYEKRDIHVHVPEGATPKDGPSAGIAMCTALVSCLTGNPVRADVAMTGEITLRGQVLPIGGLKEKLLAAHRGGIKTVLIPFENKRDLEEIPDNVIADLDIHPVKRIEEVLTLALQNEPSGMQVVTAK
In general, inhibition refers to the change of the read-out against control, counted positive when it falls. On to `COc1ccc(NCc2nnc(SCc3ccccc3)n2-c2ccc(OC)cc2)cc1`, for which the inhibition was -3.02%.

`CC(C(=O)NC1CCCC1)N1CCN(S(=O)(=O)c2ccccc2Cl)CC1` (configuration not stated): the inhibition is 17.4% (active).

As to `COc1cccc(N(CC(=O)NCc2ccccc2)C(=O)CCC(=O)Nc2nccs2)c1`, the inhibition is -5.92%.

On to `COc1cc(NC(=O)Nc2ccc(C)cc2)cc([N+](=O)[O-])c1`, for which the inhibition was -13%.

As to `COc1cc(C(=O)Nc2ncccc2C)ccc1OCC(=O)N1CCOCC1`, the inhibition is -2.64%.

Regarding `O=S1(=O)CC(N2CCN(CCO)CC2)CN1Cc1cn(Cc2ccc(Cl)cc2)nn1` (configuration not stated), the inhibition was -4.7%.

On to `COc1ccc(NC(=O)CC(NC(C)c2ccccc2)C(=O)O)cc1` (configuration not stated), for which the inhibition was 1.2%.

Turning to `O=C(Nc1cccc2ccccc12)c1[nH]c(-c2ccccc2)c2c1C(=O)N(C1CC1)C2=O`, the inhibition was -8.53%.

For `COc1cccc(NC(=O)C2CCCN(c3ncnc4c3nc3n4CCCCC3)C2)c1` (configuration not stated), the inhibition is -9.74%.

Regarding `O=C1C=C(NCCNc2c(F)c(F)c(CO)c(F)c2F)CCC1`, the inhibition was 16.1% (active).

With `Cc1ccc(SCC(=O)Nc2nncs2)cc1`, the inhibition was 6.67%.

Regarding `CCn1c(CSc2nncn2-c2ccc(OC)cc2)nc2cc(S(=O)(=O)N(C)C)ccc21`, the inhibition was 3.36%.

Consider `COc1ccc(C(=O)NC(C)CCc2ccccc2)c(OC)c1` (configuration not stated), for which the inhibition was 35.8% (active).

As for `Cc1cccn2c(=O)c3cc(C#N)c(=NC(=O)c4cccnc4)n(CC4CCCO4)c3nc12` (configuration not stated), the inhibition was 21.1% (active).

For the compound `COCCOC(=O)c1sc(=S)n(CCOC)c1N`, the inhibition is 18.6% (active).

Take `COc1ccc(-c2csc(C(O)c3cccc(Cl)c3)n2)cn1` (configuration not stated): the inhibition is -11.3%.

On to `COC(=O)c1ccc2nc(-c3ccc(F)cc3)c(Cc3ccc(C)cc3)n2c1`, for which the inhibition is -5.56%.

As to `NC(Cc1ccccc1)c1csc(Nc2cc(Oc3ccccc3)ncn2)n1` (configuration not stated), the inhibition is -2.31%.

For the compound `O=C1C(Sc2cccc(F)c2)=C[C@@]2(O)CC[C@@H](O)[C@]1(Sc1cccc(F)c1)[C@H]2O`, the inhibition was -1.25%.

In the case of `Cc1c(/C=N/N2C(=O)C3C4C=CC(C4)C3C2=O)c2ccccc2n1C` (configuration not stated), the inhibition is 0.26%.

On to `Cc1cnc(CN(C)C(=O)C2CCC(=O)N(CCc3cccc(F)c3)C2)[nH]1` (configuration not stated), for which the inhibition is 0.28%.

For `O=C(COC(=O)C12CC3CC(CC(O)(C3)C1)C2)NC12CC3CC(CC(C3)C1)C2`, the inhibition is 14.8% (active).

As for `O=C(C1CC(=O)N(c2ccc(Br)cc2)C1)N1CCCC1` (configuration not stated), the inhibition was -8.68%.

Turning to `C=CCN1CCN(C(=O)CCCc2ccccc2)CC1`, the inhibition is -7.13%.

Turning to `COCCN(C(=O)c1ccccc1F)c1c(N)n(Cc2ccccc2)c(=O)[nH]c1=O`, the inhibition was 2.64%.

On to `CC(=O)Nc1ccc(CN2CCN(Cc3ccc(F)c(F)c3)C(CCO)C2)cc1` (configuration not stated), for which the inhibition is -13.9%.

For `Cc1cc2c(cc1C)[n+](C)cn2CC(O)COCC1CC=CCC1` (configuration not stated), the inhibition was 4.81%.

As for `COc1ccc(SCCN2CCN(CC(C)C)CCC2=O)cc1`, the inhibition was 8.99%.

Turning to `Cc1nc(N)sc1-c1ccccc1`, the inhibition was -2.59%.

In the case of `C/C(=N\NC(=O)CCn1nc(C)cc1C)C(C)(C)C`, the inhibition is -2.11%.

For `O=C(COC(=O)CCc1c[nH]c(=O)[nH]1)Nc1ccccc1Cl`, the inhibition is 25.7% (active).

For `CCOC(=O)C1(C(F)(F)F)N=C(N(C)C)OC(N(C)C)=N1`, the inhibition was 1.25%.

With `CCCc1cc(=O)[nH]c(SCC(=O)Nc2ccc(S(=O)(=O)N3CCCC3)cc2)n1`, the inhibition was -14.4%.

For the compound `CNS(=O)(=O)c1ccc2c(c1)[nH]c(=S)n2C`, the inhibition was 62.6% (active).

As to `c1ccc(C(=NNc2nc3ccccc3s2)c2ccccn2)cc1`, the inhibition was 131% (active).

In the case of `COc1ccc(CNCCCO)cc1OC`, the inhibition was 8.73%.

On to `C/C(CC(O)(/C=N/O)c1ccccc1)=N\O` (configuration not stated), for which the inhibition was -3.3%.

With `CN1/C(=c2/s/c(=C3/C(=O)N(c4ccccc4)NC3=Nc3ccccc3)n(C)c2=O)C(C)(C)c2ccccc21`, the inhibition was -167%.

For `COc1ccc(C2c3ccc(O)cc3Oc3ncn(CCCO)c(=N)c32)cc1OC` (configuration not stated), the inhibition was 58.2% (active).

In the case of `CC(C)C(=O)Nc1nnc(Sc2ccc(N(C)C)cc2)s1`, the inhibition is -6.47%.

Take `Cc1ccc(S(=O)(=O)N2CCN(C(=O)CSc3cc(C)ccc3C)CC2)c(C)c1`: the inhibition is 1.59%.

As to `Brc1ccc(C2=CC(c3ccco3)n3ncnc3N2)cc1` (configuration not stated), the inhibition was 189% (active).

Take `Cc1cc(OCC(=O)N(C)c2c(N)n(Cc3ccccc3)c(=O)[nH]c2=O)c(C(C)C)cc1Cl`: the inhibition was -1.64%.

As for `COc1ccc(/C=C/CN2CCCC(C(=O)c3cc(F)ccc3F)C2)cc1` (configuration not stated), the inhibition was -0.58%.

As to `CCOC(=O)N1CCN(C(=O)c2cn(C)c3ccc(S(=O)(=O)N(CC)CC)cc3c2=O)CC1`, the inhibition was 1.34%.

In the case of `C[C@H]1CN([C@@H](C)CO)C(=O)CCCn2cc(nn2)CO[C@@H]1CN(C)S(=O)(=O)c1ccc(-n2cccn2)cc1`, the inhibition is 7.06%.

As for `CCN(CC(=O)NCc1cccs1)C(=O)c1ccccc1F`, the inhibition is -7.98%.

Take `CCc1ccc(NC(=O)C(=O)N/N=C(\C)CC(=O)NCCOC)cc1`: the inhibition was 28.6% (active).

In the case of `COc1ccc(-c2cc3nc(NCCOc4ccccc4)ccn3n2)cc1`, the inhibition is 5.17%.

For `CC(C)c1nc2sc3c(c2c(=O)n1N)CC(C)(C)OC3`, the inhibition was -4.29%.

As to `CCOC(=O)C(C(=O)c1ccccc1)C(c1ccccc1)c1nccc2ccccc12` (configuration not stated), the inhibition was -5.25%.

With `CC1CC(C)CN(c2ccc(S(=O)(=O)N3CCOCC3)cc2)C1` (configuration not stated), the inhibition was 4.68%.

In the case of `Cc1ccc(S(=O)(=O)N2CCC(C(=O)NCCC3=CCCCC3)CC2)cc1C`, the inhibition was 2.33%.

With `COC(=O)c1cccc(N(C(=O)c2ccco2)C(C(=O)NC2CCCC2)c2ccco2)c1` (configuration not stated), the inhibition is -3.87%.

On to `CCc1ccccc1NC(=O)CSc1nnc(CCNC(=O)OC(C)(C)C)o1`, for which the inhibition was 3.77%.

As to `CCC(C)c1ccc(NC(=S)NCc2ccccn2)cc1` (configuration not stated), the inhibition was 0.44%.

`O=C(Nc1ccc(Br)cc1F)C1CC(=O)N(C2CCCCC2)C1` (configuration not stated): the inhibition was -9.6%.

For the compound `CNc1cnc(-c2cc(OC)c(OC)c(OC)c2)cn1`, the inhibition was 1.98%.

Regarding `O=C(COC(=O)c1ccc2c(c1)OCCO2)NCc1ccccc1Cl`, the inhibition is 6.26%.

As to `COCCCNC(=S)NC(=O)c1ccc([N+](=O)[O-])cc1`, the inhibition was -1.2%.

Regarding `O=c1c2ccccc2nc2n1C(CSCc1cccc(C(F)(F)F)c1)CS2` (configuration not stated), the inhibition is -0.91%.

`CCOC(=O)N1CCN(C(=O)C[C@@H]2C[C@@]3(C(=O)OC)CCCCC=C3N(CCC3=CCCCC3)C2=O)CC1`: the inhibition is 4.15%.
